For 37 molecules, Percent Effect results are on record in ChEMBL document CHEMBL3988442, “University of Dundee, Small-Polar-MMV Screening Library” (2021).

The target of assay [1] is T1, Aspartate--tRNA(Asp/Asn) ligase (Mycobacterium tuberculosis (strain ATCC 25618 / H37Rv)) (UniProt P9WFW3). Note: in the data most compounds retested in dose-response had high values.
T1 sequence (whole entry): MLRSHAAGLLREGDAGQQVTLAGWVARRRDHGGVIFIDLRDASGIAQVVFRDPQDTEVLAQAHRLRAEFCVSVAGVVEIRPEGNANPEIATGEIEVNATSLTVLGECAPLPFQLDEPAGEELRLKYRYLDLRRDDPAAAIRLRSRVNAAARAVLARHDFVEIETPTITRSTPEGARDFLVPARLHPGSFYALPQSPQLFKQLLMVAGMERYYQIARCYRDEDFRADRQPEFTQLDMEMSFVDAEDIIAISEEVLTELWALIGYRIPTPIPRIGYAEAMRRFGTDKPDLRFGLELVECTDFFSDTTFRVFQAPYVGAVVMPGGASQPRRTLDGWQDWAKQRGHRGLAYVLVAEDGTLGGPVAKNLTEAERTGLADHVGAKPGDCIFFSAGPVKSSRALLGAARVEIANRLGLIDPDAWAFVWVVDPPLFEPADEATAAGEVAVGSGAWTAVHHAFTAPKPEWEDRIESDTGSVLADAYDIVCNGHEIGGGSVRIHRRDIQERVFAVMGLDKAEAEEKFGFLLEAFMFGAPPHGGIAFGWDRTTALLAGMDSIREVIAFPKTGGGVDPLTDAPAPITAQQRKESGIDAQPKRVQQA
The assay is described as follows: Assay for Asp RNA synthetase-1 from Mycobacterium tuberculosis. The format is functional. More on the design: scale not given: direction of the effect not stated beside the values. The following applies: 30 µM.

In assay [2] the target is Shiga toxin 2 (Escherichia coli O157:H7) (UniProt P09385+P09386). The assay is described as follows: E. coli 0.157:H7 Shiga Toxin SOP - stx2 screening assay. It counts as functional. Further details: scale not given: direction of the effect not stated beside the values. The following applies: 30 µM.

For the molecule `Cc1ccsc1CN(CCN(C)C)Cc1ccccn1`, the Percent Effect in assay [1] was -0.167%; in assay [2], 1.36%.

As to `Cc1ccc(CNC(=O)Cn2ncc3c2c(C)nn3C)cc1`, the Percent Effect is -3.46% in assay [1] and -20.9% in assay [2].

Turning to `CC(C)c1nnc2n1CCN(CC(=O)N1CCc3ccccc3C1)C2`, the values for the Percent Effect in assay [1] and in assay [2] were -3.72% and -17%, respectively.

With `CC(C#N)CSc1ccccc1NCC(=O)Nc1ccc(F)cc1` (centres undefined), the Percent Effect in assay [1] was 2.19%; in assay [2], -7.42%.

On to `O=C1CC(c2cccnc2)C2(CCN(S(=O)(=O)C3CC3)CC2)N1` (centres undefined), for which the Percent Effect in assay [1] is -1.76%; in assay [2] it was 4.96%.

With `COc1cc2nc3n(c(=O)c2cc1OC)CCN(C(C)=O)CC3`, the Percent Effect in assay [1] was -0.551%; in assay [2], 17%.

`COCCN1CCC(NC(=O)C2(c3cc(C)cc(C)c3)CC2)CC1`: the Percent Effect is -4.05% in assay [1] and 22.9% in assay [2].

For `COc1cc(CN2CC[C@@]3(CCCO3)[C@@H](O)C2)ccc1F`, the Percent Effect came to 4.99% in assay [1] and 3% in assay [2].

With `COCc1nc2cc(NCc3ccncc3)ccc2o1`, the Percent Effect in assay [1] was 57.1%; in assay [2], -55.9%.

On to `CN(C)c1cc(C(=O)NCCc2n[nH]c(=O)[nH]2)ccn1`, for which the figures for the Percent Effect in assay [1] and in assay [2] were 0.719% and -0.859%, respectively.

Take `CCOCC1CN(Cc2ccoc2)Cc2ncn(CC3CC3)c21` (centres undefined): the Percent Effect in assay [1] was 0.605%; in assay [2], -8.58%.

For `CC(C)c1nc(C2CCCN2C(=O)c2cnc[nH]2)no1` (centres undefined), the Percent Effect in assay [1] was found to be 0.204%; in assay [2], 26.7%.

On to `CC(C)Nc1nc2c(cc1C(=O)N(C)C)CCNCC2`, for which the Percent Effect is 3.61% in assay [1] and -0.0143% in assay [2].

Consider `Cc1cc(C)n(CC2CCCN2CC(=O)NC2CCOCC2)n1` (centres undefined), for which the Percent Effect in assay [1] is -3.04%; in assay [2], -26.7%.

On to `O=C1CC(c2ccccc2)C2(CCN(Cc3ccccn3)CC2)N1` (centres undefined), for which the Percent Effect in assay [1] is 2.57%; in assay [2], -17.4%.

As for `CS(=O)(=O)c1snnc1C1CCN(Cc2ccncc2)CC1`, the Percent Effect in assay [1] is -6.42%; in assay [2], 0.0805%.

As for `CC(=O)N1CCCN(Cc2csc(-c3ncccn3)n2)CC1`, the Percent Effect in assay [1] is 5.15%; in assay [2] it was -13%.

`CCc1nc(CN2CCCC(NCc3cnn(C(C)(C)C)c3)C2)no1` (centres undefined): the Percent Effect in assay [1] was -3.23%; in assay [2] it was 2.93%.

As for `Cc1nn(C)c(C)c1CC(=O)N1CCCC(n2ccnc2)C1` (centres undefined), the Percent Effect in assay [1] is -4.83%; in assay [2] it was 12.9%.

Turning to `CN(C)C(=O)NC1COC2(CCN(Cc3ccccc3)CC2)C1` (centres undefined), the Percent Effect in assay [1] is -3.84%; in assay [2] it was -5.12%.

In the case of `CCC(NC(=O)C1CCN(S(C)(=O)=O)CC1)c1ccc(OC)c(OC)c1` (centres undefined), the Percent Effect was 0% in assay [1] and -10.4% in assay [2].

As for `COc1cc2nc(C)n(CC(=O)NCCCN(C)C)c(=O)c2cc1OC`, the Percent Effect in assay [1] was -0.232%; in assay [2], -51.4%.

With `COCC(NC(=O)c1cc[nH]n1)c1cccc(C(F)(F)F)c1` (centres undefined), the Percent Effect was -7.45% in assay [1] and -7.89% in assay [2].

`CCc1nccn1C1CCCN(C(=O)c2ccc3nncn3c2)C1` (centres undefined): the Percent Effect in assay [1] is -8.68%; in assay [2], 7.36%.

For `Nc1nccc(NCc2cc3n(n2)CCCN(C(=O)C2CCC2)C3)n1`, the values for the Percent Effect in assay [1] and in assay [2] were 0.0228% and 1.54%, respectively.

In the case of `CN(C)c1ncc(CN2CCC(c3nnsc3S(C)(=O)=O)CC2)cn1`, the Percent Effect in assay [1] was -3.26%; in assay [2], 1.96%.

Turning to `COC(=O)N1CCCN(C(=O)NCc2ccc(Cl)s2)CC1`, the Percent Effect is 5.28% in assay [1] and -16.1% in assay [2].

Take `Cc1nc2ccccc2c(=O)n1CCC(=O)N1CCNC(=O)C1`: the results for the Percent Effect in assay [1] and in assay [2] were -5.81% and 27.4%, respectively.

Turning to `Cc1nn(C)c(C)c1CNCc1ccnc(N2CCOCC2)c1`, the figures for the Percent Effect in assay [1] and in assay [2] were -2.46% and -9.51%, respectively.

Consider `CC(C)c1nccn1C1CCCN(C(=O)c2ccc3[nH]nnc3c2)C1` (centres undefined), for which the figures for the Percent Effect in assay [1] and in assay [2] were -3.89% and -22.6%, respectively.

As to `Cc1cc(C(=O)N2C[C@@H]3[C@@H](C2)OCC(=O)N3CC2CC2)no1`, the Percent Effect in assay [1] is 9.42%; in assay [2], -55.2%.

Turning to `c1cnc(-c2nc(CN3CCCC(Cn4cncn4)C3)cs2)nc1` (centres undefined), the Percent Effect in assay [1] was -1.55%; in assay [2], 20.5%.

Regarding `CC(C)Oc1cccc(CNC(=O)NC(C)(C(=O)O)c2ccco2)c1` (centres undefined), the Percent Effect in assay [1] worked out at 1.32%; in assay [2] it was 25.1%.

On to `c1cnnc(N2CCCC2CNc2ncnc3c2CCC3)c1` (centres undefined), for which the Percent Effect in assay [1] is -0.597%; in assay [2] it was 2.94%.

For the molecule `COc1cccc(NC(=O)N(CCO)Cc2ccsc2)c1`, the Percent Effect was -1.36% in assay [1] and -14.3% in assay [2].

For the molecule `O=C(c1cc(=O)[nH]c(=O)[nH]1)N1CCCCC1c1ccc(F)cc1` (centres undefined), the results for the Percent Effect in assay [1] and in assay [2] were 0.947% and -12.6%, respectively.

On to `CN(Cc1ccccn1)C1COC2(CCN(Cc3cccnc3)CC2)C1` (centres undefined), for which the Percent Effect is -2.07% in assay [1] and -24.6% in assay [2].
